Screening results (PubChem)
Most compounds without a hit are left out; they make up all but 28% or so of the library.
Mac1 fbg inh: CD11b/CD18-fibrinogen binding inhibition; P05107+P11215; K562 CD11b/CD18 adhesion to fibrinogen, ATPlite luminescence; Mn2+ added to activate the integrin; inhibition, % at 10 µM; hit rate 0.54% among 93,000; AID 1497;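 active = primary inhibition of 50% or more at 10 µM, then 40% or more on retest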
CYP2C9 activ: activators of human CYP2C9. recombinant CYP2C9, luciferin-H conversion, luminescence; active compounds read high; factor 1 = untreated enzyme, 0 = blocked. activation factor at 5 µM. hit rate 1.4% among 96,000. AID 1024;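 active = activation factor of 2 or more for CYP2C9 at a 5 µM dose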
Target sequence (P11712 whole entry, looked up): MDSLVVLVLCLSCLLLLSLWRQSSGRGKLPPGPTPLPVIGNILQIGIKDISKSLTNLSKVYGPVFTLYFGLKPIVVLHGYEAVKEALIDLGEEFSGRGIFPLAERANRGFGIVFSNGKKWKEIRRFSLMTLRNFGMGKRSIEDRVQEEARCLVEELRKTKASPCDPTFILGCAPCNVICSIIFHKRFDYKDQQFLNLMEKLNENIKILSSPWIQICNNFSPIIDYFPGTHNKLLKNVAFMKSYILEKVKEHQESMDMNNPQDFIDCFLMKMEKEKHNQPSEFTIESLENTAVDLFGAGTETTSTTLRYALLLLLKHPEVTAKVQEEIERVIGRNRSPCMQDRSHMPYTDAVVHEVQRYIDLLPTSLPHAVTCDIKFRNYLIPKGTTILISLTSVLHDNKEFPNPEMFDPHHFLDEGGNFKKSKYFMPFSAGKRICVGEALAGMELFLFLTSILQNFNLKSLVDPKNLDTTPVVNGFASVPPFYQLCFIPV
CYP2C19 inh: human CYP2C19 inhibition. CYP2C19 Supersomes, luciferin-H EGE luminescence, 30 min. hit rate 21% among 96,000. inhibition, % at 5 µM;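 active = CYP2C19 inhibition above a set limit at 5 µM in the primary screen, cut at about 50% in these data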
CD11b adhes enh: increases human CD11b/CD18 adhesion to fibrinogen; P05107+P11215; K562 CD11b/CD18 adhesion to fibrinogen, ATPlite luminescence; activation, % at 10 µM; hit rate 0.07% among 93,000; AID 1499;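 active = 10 µM primary screen giving 50% or more activity, confirmed by 40% or more on retest at that dose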
CYP2C9 inh: blocks human cytochrome P450 2C9; hit rate 20% among 96,000; P11712; CYP2C9 Supersomes, luciferin-H conversion, luminescence; inhibition, % at 5 µM;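 active = blocking of liver enzyme CYP2C9 beyond about 50% at 5 µM, limit read from the data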
CYP2C19 activ: activators of human cytochrome P450 2C19; AID 1025; activation factor at 5 µM; P33261; 96,000 tested, under 10 active; recombinant CYP2C19, luciferin-H EGE luminescence; active compounds read high; 0 = fully inhibited enzyme, 1 = untreated enzyme;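 active = activation factor of at least 2 at 5 µM in the primary screen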
A number is an active result; n = inactive; x = no result shown.

SMILES	Mac1 fbg inh	CYP2C9 activ	CYP2C19 inh	CD11b adhes enh	CYP2C9 inh	CYP2C19 activ
COc1cc(-c2nnc(SCC3(c4ccccc4)OCCO3)o2)cc(OC)c1OC	n	n	76	n	n	n
Cc1cccc(N(CC(=O)NC2CCCC2)C(=O)CS(=O)CC(=O)Nc2ccc3c(c2)OCO3)c1 (centres undefined)	n	n	n	n	88.4	n
Cc1ccc(Nc2nc(N)nc(CN3CCc4ccccc4C3)n2)cc1	n	n	55	n	52	n
O=C(N/N=C/c1ccncc1)c1ccccc1	x	n	n	x	n	n
CCC(C)n1c(SCC(=O)NCc2ccco2)nnc1-c1cccc(S(=O)(=O)N2CCOCC2)c1 (centres undefined)	n	n	n	n	n	n
COc1ccc(/C=N/NS(=O)(=O)c2ccc(C)cc2)cc1OC(=O)c1ccccc1	n	n	n	n	n	n
CC1Cc2ccccc2N1S(=O)(=O)c1cccs1 (centres undefined)	n	n	81	n	n	n
CSc1cc(-c2ccc(Cl)cc2)c(C(=O)NN)s1	x	n	70	x	65	n
CC1(c2ccccc2)CC(c2ccccc2)=Nc2nonc2N1 (centres undefined)	n	n	94	n	52	n
O=C(COC(=O)Cc1ccccc1F)Nc1cc(S(=O)(=O)N2CCOCC2)ccc1N1CCCC1	n	x	x	n	x	x
Cc1ccc2c(c1)N(CC(=O)NCc1cccs1)C(=O)C(C)O2 (centres undefined)	x	n	n	x	n	n
Cn1c(=O)cc(SCC(=O)Nc2ccc3c(c2)OCO3)c2ccccc21	n	n	n	n	n	n
CCCN(CCO)Cc1cccc(Br)c1	n	n	n	n	n	n
COC(=O)c1ccc(C)c(NS(=O)(=O)c2ccc(OC)c(OC)c2)c1	n	n	82	n	58	n
O=C1NCN(c2ccccc2)C12CCN(c1nnnn1-c1ccccc1)CC2	n	n	58.2	n	n	n
CC(=O)Nc1cccc(OCC(=O)Nc2ccccc2)c1	n	n	n	n	n	n
CSCCC1NC2(C(=O)Nc3c2ccc(Cl)c3C)[C@@H]2C(=O)N(C3CCCC3)C(=O)[C@H]12 (some centres undefined)	n	n	91	n	91	n
COC(=O)C1=C(C)N=C2SC(C)C(=O)N2C1c1ccc(C(=O)OC)cc1 (centres undefined)	n	n	78	n	n	n
COc1ccccc1NC(=O)/C(C#N)=C/c1cc([N+](=O)[O-])ccc1N1CCCC1	n	x	x	n	x	x
O=C(Nc1nccs1)c1nc(-c2ccccc2)n(-c2ccccc2)n1	n	n	n	n	n	n
COC(=O)COc1ccc(S(=O)(=O)N2CCc3ccccc3C2)cc1	n	2	66.1	n	n	n
COc1ccccc1N1CCN(C(CNS(=O)(=O)c2ccccc2)c2cccnc2)CC1 (centres undefined)	n	n	86.1	n	62.0	n
CC(=O)Nc1ccc(NC(=O)/C=C/c2cccc(C(F)(F)F)c2)cc1	n	x	x	n	x	x
CCc1nc(SCc2cccnc2)[nH]c(=O)c1C	n	n	n	n	82	n
CCC(=O)Nc1ccc2c(c1)C(=O)N(C1CCCCC1)C2=O	n	n	n	n	53.4	n
SMILES	Mac1 fbg inh	CYP2C9 activ	CYP2C19 inh	CD11b adhes enh	CYP2C9 inh	CYP2C19 activ
O=C(OCc1ccc2c(c1)OCO2)c1cccc(S(=O)(=O)N2CCCCC2)c1	n	n	92	n	99	n
CCCCc1ccc(C2C(C#N)=C(N)SC(N)=C2C#N)s1	100.2	n	67.8	n	98.9	n
Cc1ccc(C(=O)Nc2ccncc2)o1	n	n	73	n	n	n
CCC1CCC(C(=O)NC(C(=O)Nc2ccc3c(c2)OCCO3)C(C)C)CC1 (centres undefined)	n	n	n	n	n	n
CCCSc1nnc2nc3c(nn12)c1ccccc1n3C	n	n	n	n	n	n
O=C(Cc1sc(-c2ccccc2)nc1-c1ccccc1)Nc1ccccc1	n	n	n	n	51.9	n
O=C(O)C1CC=CCC1C(=O)Nc1cccc(Cl)c1 (centres undefined)	n	n	n	n	n	n
O=C(CCC1CCCC1)c1c(O)c2ccccc2oc1=O	87.7	n	n	n	n	n
CCOc1cccc(NC(=O)Cc2cccs2)c1	n	n	86	n	58	n
CCn1c(C(=O)N2CCc3ccccc3C2)cc2sccc21	n	n	63	n	n	n
Cc1cc2cc(CCNC(=O)CC(C)(C)C)c(=O)[nH]c2cc1C	n	n	n	n	n	n
c1coc(-c2nc3nc4ccccc4nc3n2-c2ccc3c(c2)OCCO3)c1	n	n	n	n	64	n
COc1cc(CCC(=O)OCC(=O)Nc2c(C)cccc2C(C)C)cc(OC)c1OC	n	x	x	n	x	x
O=C(Nc1cc(C(F)(F)F)ccc1N1CCCCC1)c1ccc(Br)o1	n	n	n	n	n	n
CCCCC(c1nnnn1Cc1ccco1)N1CCN(C(=O)c2ccco2)CC1 (centres undefined)	n	n	85	n	51	n
CCOC(=O)C1CCN(c2ccc(C(N)=O)cc2[N+](=O)[O-])CC1	n	x	x	n	x	x
CC(C)Oc1cc(O)c2c(=O)c(-c3ccc(O)cc3)coc2c1	n	n	n	n	96	n
O=C(CSc1nnc(-c2ccc(Br)cc2)o1)N1CCN(C(=O)c2ccco2)CC1	n	n	n	n	n	n
COc1cc2c(cc1OC)CN(C(=S)Nc1ccc(C)cc1C)CC2	n	x	x	n	x	x
CCC(COC(=O)Nc1cccc(C)c1)NC(=O)OCC(C)C (centres undefined)	n	n	93	n	55	n
COc1ccc(NC(=O)C2CCN(C(=O)c3cccs3)CC2)cc1OC	n	n	n	n	n	n
COc1cc(S(=O)(=O)N2CCN(c3ccccc3)CC2)ccc1Cl	n	n	n	n	n	n
COc1ccc(-c2cccc(C(=O)NCC(=O)O)c2)cc1	n	n	n	n	n	n
COc1cccc2cc(C(=O)N3CCN(C45CC6CC(CC(C6)C4)C5)CC3)c(=O)oc12	n	n	n	n	55.7	n
Cc1cccc2cc(C(c3nnnn3CC3CCCO3)N3CCc4ccccc4C3)c(=O)[nH]c12 (centres undefined)	n	n	n	n	59.9	n
SMILES	Mac1 fbg inh	CYP2C9 activ	CYP2C19 inh	CD11b adhes enh	CYP2C9 inh	CYP2C19 activ
COC(=O)c1[nH]c2ccc(C)cc2c1NC(=O)CN1CCN(c2ccccc2)CC1	n	n	89.6	n	75.4	n
CC(=O)c1c(OC(=O)c2ccco2)c2ccccc2n1C	n	n	62	n	n	n
Cc1ccc(NC(=O)COC(=O)C2CC2C)c(S(=O)(=O)N2CCCCC2)c1 (centres undefined)	n	n	74	n	51	n
O=S(=O)(N1CCOCC1)n1nnc2ccccc21	n	n	n	n	n	n
CCn1nnc(-c2ccccc2NC(=O)c2cc(OC)cc(OC)c2)n1	n	n	n	n	n	n
CCOC(=O)C1CCCN(C(=O)COc2ccccc2O)C1 (centres undefined)	n	n	n	n	n	n
O=C(CNc1ccccc1)Nc1ccc(F)cc1	n	n	56	n	n	n
COC(=O)c1ccc(C2NC(=S)N(c3ccccc3)C(C)=C2C(=O)Nc2ccccc2OC)cc1 (centres undefined)	n	n	80	n	81	n
